FID counter: displaces DNA intercalator in HCV helicase counter-screen | DNA fluorescent intercalator displacement, fluorescence | inhibition, % at 7.9 µM | hit rate 0.17% among 290,000 | AID 1845; in the data active = inhibition above about 37%;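 also: 0% = vehicle and 100% = reference compound; higher means more ethidium bromide displaced from hairpin DNA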
MEKK2 WT-MEK5: raises or lowers MEK5 binding to wildtype human MEKK2 PB1 domain | Q9Y2U5 | bead flow cytometry, Alexa488-MEK5 binding to MEKK2 WT; actives lie on both sides | binding response (% of control), % at 10 µM | hit rate 1.1% among 290,000 | AID 1531; in the data active = binding response below about 67% or above about 130%; inconclusive = no clear call, values can overlap the other calls; inactive = in between
MEKK2 mut-MEK5: signal of MEK5 binding to mutant human MEKK2 PB1 domain. bead flow cytometry, Alexa488-MEK5 binding to MEKK2 mutant. percent response, % at 10 µM. hit rate 0.35% among 290,000; in the data active = percent response above about 24%, passing the limit was not always enough
MEKK3 PB1 HTS: modulators (inhibitors or enhancers) of MEK5 binding to human MEKK3 PB1 domain; binding response (% of control), % at 10 µM; Q99759; bead-based flow cytometry, Alexa488-MEK5 binding to MEKK3; actives lie on both sides; 0 = blocked by unlabeled MEK5, 100 = vehicle; hit rate 1.4% among 290,000;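 active = binding response more than 3 SD above or below the average of its plate-row segment, actives on both sides; inconclusive = wells at one plate position flagged as instrument error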;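 also: Alexa488 bead fluorescence after subtracting the streptavidin-only scavenger bead signal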
Target sequence (Q99759 whole entry, looked up, the tested form may be a part): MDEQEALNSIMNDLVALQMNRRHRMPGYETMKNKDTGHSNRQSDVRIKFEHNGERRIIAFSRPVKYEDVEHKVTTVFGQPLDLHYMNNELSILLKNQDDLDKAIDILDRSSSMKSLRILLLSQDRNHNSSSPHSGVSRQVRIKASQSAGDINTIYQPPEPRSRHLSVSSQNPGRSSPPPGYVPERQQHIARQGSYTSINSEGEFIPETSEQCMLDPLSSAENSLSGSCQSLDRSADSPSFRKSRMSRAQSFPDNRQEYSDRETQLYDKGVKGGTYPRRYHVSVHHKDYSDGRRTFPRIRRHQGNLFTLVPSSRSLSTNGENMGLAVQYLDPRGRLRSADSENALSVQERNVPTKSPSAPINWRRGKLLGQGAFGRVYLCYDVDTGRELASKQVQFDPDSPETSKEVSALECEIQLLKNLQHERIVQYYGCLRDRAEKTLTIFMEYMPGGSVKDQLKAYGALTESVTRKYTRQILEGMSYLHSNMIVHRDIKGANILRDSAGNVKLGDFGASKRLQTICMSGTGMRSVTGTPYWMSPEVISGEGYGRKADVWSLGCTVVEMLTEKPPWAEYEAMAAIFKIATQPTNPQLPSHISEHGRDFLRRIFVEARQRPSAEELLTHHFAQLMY
dFosB act: mouse delta FosB homodimer activation. hit rate 0.99% among 340,000. purified delta FosB, TAMRA-CDK5 oligo fluorescence polarization; percent of positive-control signal above neutral wells. P13346. activation, % at 25 µM;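 active = mean activation above about 17%, with every replicate also reaching it, limit read from the data, passing the limit was not always enough; inconclusive = only one of the two conditions met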
MEKK2wt confirm: raises or lowers MEK5 binding to wildtype human MEKK2, retest; bead flow cytometry, Alexa488-MEK5 binding to MEKK2 WT; actives lie on both sides; AID 1892; shares compounds with MEKK3 PB1 HTS; hit rate 2.4% among 5,900; binding response (% of control), % at 10 µM; in the data active = binding response below about 16% or above about 210%; inactive = in between
MEKK2mut confirm: signal of MEK5 binding to mutant human MEKK2, retest. shares compounds with MEKK3 PB1 HTS. bead flow cytometry, Alexa488-MEK5 binding to MEKK2 mutant. percent response, % at 10 µM. hit rate 2% among 5,900. AID 1893; in the data active = percent response mostly above about 71%, no sharp cut-off; inactive = mostly below about 38%;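 also: higher means compound restores mutant binding toward wildtype level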
MEKK3 confirm: MEKK3-MEK5 PB1 inhibition, single concentration confirmation. shares compounds with MEKK3 PB1 HTS. bead flow cytometry, Alexa488-MEK5 binding to MEKK3; stronger effect = lower value. binding response (% of control), % at 10 µM. hit rate 1.8% among 5,900. AID 1894;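 active = binding response below 72% of control, or above a set upper limit, though filed actives all read lower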;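 also: 100% = DMSO only wells and 0% = binding blocked by excess unlabeled MEK5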
* marks the source's active call; other numbers are inactive results; ? = inconclusive; / = not tested or not shown; [ ] = remark or other dose. Compounds with a hit are over-represented: about 2.9% of the library has one in this group of screens.

SMILES | FID counter | MEKK2 WT-MEK5 | MEKK2 mut-MEK5 | MEKK3 PB1 HTS | dFosB act | MEKK2wt confirm | MEKK2mut confirm | MEKK3 confirm
CC(Nc1nc(N2CCCCC2)nc2ccccc12)c1ccccc1 (stereo unspecified) | 15 | 210* | 34 | 108 | 5 | 140 | 18 | 109
O=C(NC1CCCC1)C1CCN(S(=O)(=O)c2cccc3cccnc23)CC1 | -4 | 113 | 5 | 109 | -3 | / | / | /
C=CCC[C@@H](Cc1ccc(F)cc1)C(=O)OC[C@@H](Cc1ccccc1)NC(=O)[C@H](CC=C)CC(=O)NCCO | / | / | / | / | -11 | / | / | /
N/C(=N\N=C\c1ccco1)SC1CC(=O)N(c2ccccc2)C1=O (stereo unspecified) | 0 | 92 | -6 | 94 | 14 | / | / | /
COc1ccc(S(=O)(=O)NCCSc2ccc(C)cc2)cc1OC | -19 | 123 | 9 | 122* | -7 | 98 | 1 | 100
O=C(C1CCCO1)N1CCN(C(=S)Nc2ccc(Cl)c(Cl)c2)CC1 (stereo unspecified) | -3 | 106 | 0 | 119 | 3 | / | / | /
Cc1cc(C)c(OCCCCN2CCC(C)CC2)c(Br)c1 | 18 | 114 | 7 | 103 | 1 | / | / | /
Cc1cc(C)c(NC(=O)COc2ccc(-n3cnnn3)cc2)c(C)c1 | -16 | 102 | 6 | 98 | -9 | / | / | /
CCOc1cc(N2CCOCC2)c(OCC)cc1NC(=O)CN1CCC(Cc2ccccc2)CC1 | 1 | 110 | 0 | 149* | -9 | 107 | 8 | 106
CCOC(=O)C1=C(C)Nc2sc(C(=O)c3ccc(C)cc3)c(N)c2C1c1ccc(C(=O)OC)cc1 (stereo unspecified) | -11 | 109 | 1 | 149* | -4 | 98 | -3 | 101
CCN(CC)c1ccc(/C=c2/sc3nnc(-c4ccccc4C)n3c2=O)cc1 | -8 | / | 318* | 101 | -2 | 107 | 37 | 85
CC(C)OCC(O)CN1CCC(Cc2ccccc2)CC1 (stereo unspecified) | 5 | 104 | 1 | 101 | -6 | / | / | /
COc1ccc(NC(=O)c2sc3ncn(CC(=O)N4CCN(c5ccccn5)CC4)c(=O)c3c2C)c(OC)c1 | -22 | 104 | -1 | 103 | 11 | / | / | /
CCOC(=O)c1ccc(NC(=O)CSc2nnc(C3CCCCC3)n2C)cc1 | -27 | 96 | 7 | 126* | -3 | 98 | -2 | 97
Cc1[nH]nc(SCC(=O)Nc2ccc(C#N)cc2)c1[N+](=O)[O-] | 6 | 107 | 1 | 133* | -6 | 101 | 4 | 103
COc1ccc(OC)c(-c2cc(C(=O)Nc3c(C)nn(Cc4ccc(Cl)cc4)c3C)no2)c1 | -10 | / | / | / | -6 | / | / | /
C=CCNC(=S)/N=c1/ccccn1CCC | -4 | 82 | -31 | 75*[inhibitor] | 5 | 107 | 3 | 101
CCOC(=O)c1ccc(Nc2nc(N)c3cc(OC)c(OC)cc3n2)cc1 | 8 | 141* | 30* | 113 | 37* | 169 | 37 | 106
CCN(CC)c1ccc(/C=c2\sc3nnc(-c4ccccc4Cl)n3c2=O)cc1 | -1 | 44*[inhibitor] | 22 | 84 | -85 | 65 | -29 | 78
COC(=O)CCC(=O)OC1(C)C(=O)C2=CN(C3CC3)C(c3ccc(OC)cc3)=CC2=C(Br)C1=O (stereo unspecified) | / | 2.0*[inhibitor] | -2 | 87 | 0 | 93 | 2 | 94
O=C(NC(NC(=S)Nc1cc(Cl)ccc1Cl)C(Cl)(Cl)Cl)c1ccco1 (stereo unspecified) | -2 | 102 | 1 | 103 | 0 | / | / | /
Cc1ccc(Oc2nc3ccccn3c(=O)c2/C=C(\C#N)C(=O)Nc2c(C)n(C)n(-c3ccccc3)c2=O)c(C)c1 | -10 | 97 | -1 | 74*[inhibitor] | -6 | 111 | 16 | 104
Cc1cc2c(cc1S(=O)(=O)N(C)Cc1ccccc1)OCC(=O)N2 | -17 | 100 | 0 | 98 | 10 | / | / | /
O=C(COC(=O)CCC(=O)c1ccc(F)cc1)NCc1ccco1 | 1 | 87 | -8 | 74*[inhibitor] | -12 | 102 | -5 | 101
CC(C)(C)n1ncc2c(=O)n(Cc3ccc(Cl)cc3Cl)cnc21 | -2 | 2.0*[inhibitor] | -69 | 2.0*[inhibitor] | -2 | 105 | -1 | 105
SMILES | FID counter | MEKK2 WT-MEK5 | MEKK2 mut-MEK5 | MEKK3 PB1 HTS | dFosB act | MEKK2wt confirm | MEKK2mut confirm | MEKK3 confirm
O=C(/C=C/c1cc[n+](CC(=O)c2ccc3cccc4c3c2CC4)cc1)c1ccc2cccc3c2c1CC3 | 4 | 102 | 13 | 70*[inhibitor] | 147* | 152 | 32 | 93
COc1ccc(Cn2c(=O)[nH]c3cc(C(=O)NCCCN4CCCC4)ccc3c2=O)cc1 | 17 | / | / | / | 1 | / | / | /
COc1ccc2nc(/C(C#N)=C\c3ccc(Oc4ccc([N+](=O)[O-])cn4)cc3)[nH]c2c1 | -1 | 98 | 0 | 90 | -11 | / | / | /
Cc1sc(NC(=O)C2CSC3(C)CCC(=O)N23)nc1-c1ccccc1 (stereo unspecified) | / | / | / | / | -10 | / | / | /
C#CCOCCOCCOCCNc1nc(N2CCN(C(=O)[C@H](CCCCN)n3cc([C@@H](N)[C@H](C)CC)nn3)CC2)nc(N2CCN(C(=O)[C@H](CCC(=O)O)n3cc([C@@H](N)CCCCN)nn3)CC2)n1 | / | / | / | / | 3 | / | / | /
Cc1ccc(Nc2nc(N)nc(CSc3ncccn3)n2)cc1 | -10 | 101 | 1 | 108 | -3 | / | / | /
Cc1csc(NC(=O)CSc2ncc(-c3ccccc3)[nH]2)n1 | -4 | 130 | 15 | 106 | -6 | / | / | /
N#Cc1c(Nc2ccccc2)c(/C=N/N=C/c2ccccc2)c[nH]c1=O | -1 | 104 | 0 | 138* | -12 | 100 | 3 | 105
O=C(CSc1nc2ccccc2[nH]1)NCC1CCCO1 (stereo unspecified) | 1 | 102 | 12 | 97 | -1 | / | / | /
O=C(Nc1cccc2ncccc12)c1ccc(F)cc1 | 1 | 101 | 0 | 132* | -6 | 108 | -2 | 103
COc1cccc(CN2CC(C(=O)N3CCCCCC3)CCC2=O)c1 (stereo unspecified) | -17 | 109 | 7 | 105 | -3 | / | / | /
Cc1noc(C)c1COC(=O)CCc1nc2ccccc2s1 | -2 | 127 | 8 | 130* | 3 | 100 | 1 | 98
O=C(Nc1c(-c2cccs2)nc2ccccn12)c1ccccc1F | 3 | 99 | 0 | 99 | 0 | / | / | /
CCOC(=O)c1c(-c2ccccc2)oc2ccc(OCC(O)CNCCN(C)C)cc12 (stereo unspecified) | 51* | 165* | 31* | 100 | -15 | 179 | 50 | 108
COc1ccc(-c2nn(-c3ccccc3)cc2C(=O)Nc2nccs2)cc1 | -8 | 99 | -4 | 93 | -3 | / | / | /
C/C(=N\NC(=O)Cc1c(C)[nH][nH]c1=O)c1ccc(Cl)c(Cl)c1 | -5 | 99 | -2 | 100 | -1 | / | / | /

Screening results as filed in PubChem.
